# Read-outs that look alike come from different tables or passages of the source.
# Assays:
# Set-up in all cases: species or system human, MV4-11 + K-562 + COLO205 + SK-N-BE2 + OVCAR-8
# [1] = system: CDK16; details: read-out: apparent Kd; compound concentrations:100 nM and 1000 nM (sheet 'Samples'); n = 1
# [2] = system: CLK4; details: read-out: apparent Kd; compound concentrations:100 nM and 1000 nM (sheet 'Samples'); n = 1
# [3] = system: CSNK2A1;CSNK2A3; details: read-out: apparent Kd; compound concentrations:100 nM and 1000 nM (sheet 'Samples'); n = 1
# [4] = system: CSNK2A2; details: read-out: apparent Kd; compound concentrations:100 nM and 1000 nM (sheet 'Samples'); n = 1
# [5] = system: GSK3A; details: read-out: apparent Kd, n = 1
# [6] = system: MELK; details: read-out: apparent Kd; compound concentrations:100 nM and 1000 nM (sheet 'Samples'); n = 1
# [7] = system: MYLK3; details: read-out: apparent Kd; compound concentrations:100 nM and 1000 nM (sheet 'Samples'); n = 1
# [8] = system: NUAK1; details: read-out: apparent Kd; compound concentrations:100 nM and 1000 nM (sheet 'Samples'); n = 1
# [9] = system: PRKAG1; details: read-out: apparent Kd; compound concentrations:100 nM and 1000 nM (sheet 'Samples'); n = 1
# [10] = system: CDK10; details: read-out: apparent Kd; compound concentrations: 100 nM and 1000 nM (sheet 'Samples'), CATDS: 0.11960358808183499; n = 1
# [11] = system: GSK3B; details: read-out: apparent Kd; compound concentrations: 100 nM and 1000 nM (sheet 'Samples'), CATDS: 0.208029225896153; n = 1
# [12] = system: HSPE1; details: read-out: apparent Kd; compound concentrations: 100 nM and 1000 nM (sheet 'Samples'), CATDS: 0.54374623342004202; n = 1
# [13] = system: ICK; details: read-out: apparent Kd, n = 1
# [14] = system: PKM; details: read-out: apparent Kd; compound concentrations: 100 nM and 1000 nM (sheet 'Samples'), CATDS: 0.11750793600078301; n = 1
# [15] = system: CDK17; details: read-out: apparent Kd; compound concentrations:100 nM and 1000 nM (sheet 'Samples'); n = 1
# [16] = system: CDK1; details: read-out: apparent Kd; compound concentrations:100 nM and 1000 nM (sheet 'Samples'); n = 1
# [17] = system: CDK2; details: read-out: apparent Kd; compound concentrations:100 nM and 1000 nM (sheet 'Samples'); n = 1
# [18] = system: CDK4; details: read-out: apparent Kd; compound concentrations:100 nM and 1000 nM (sheet 'Samples'); n = 1
# [19] = system: CDK5; details: read-out: apparent Kd; compound concentrations:100 nM and 1000 nM (sheet 'Samples'); n = 1
# [20] = system: CDK6; details: read-out: apparent Kd; compound concentrations:100 nM and 1000 nM (sheet 'Samples'); n = 1
# [21] = system: CDK7; details: read-out: apparent Kd; compound concentrations:100 nM and 1000 nM (sheet 'Samples'); n = 1
# [22] = system: CDK9; details: read-out: apparent Kd; compound concentrations:100 nM and 1000 nM (sheet 'Samples'); n = 1
# [23] = system: NNT; details: read-out: apparent Kd; compound concentrations:100 nM and 1000 nM (sheet 'Samples'); n = 1
# [24] = system: PSMC4; details: read-out: apparent Kd; compound concentrations:100 nM and 1000 nM (sheet 'Samples'); n = 1
# [25] = system: SLK; details: read-out: apparent Kd; compound concentrations:100 nM and 1000 nM (sheet 'Samples'); n = 1
# [26] = system: CDC42; details: read-out: apparent Kd; compound concentrations:100 nM and 1000 nM (sheet 'Samples'); n = 1
# [27] = system: NQO2; details: read-out: apparent Kd; compound concentrations:100 nM and 1000 nM (sheet 'Samples'); n = 1
# [28] = system: PRKD2; details: read-out: apparent Kd; compound concentrations:100 nM and 1000 nM (sheet 'Samples'); n = 1
# [29] = system: PRKD3; details: read-out: apparent Kd; compound concentrations:100 nM and 1000 nM (sheet 'Samples'); n = 1
# [30] = system: PIK3CB; details: read-out: apparent Kd; compound concentrations:100 nM and 1000 nM (sheet 'Samples'); n = 1
# [31] = system: RAB5C; details: read-out: apparent Kd; compound concentrations:100 nM and 1000 nM (sheet 'Samples'); n = 1
# [32] = compound concentrations:100 nM and 1000 nM (sheet 'Samples')
compound,measurement,setting,value
NS(=O)(=O)c1ccc(N/N=C2\C(=O)Nc3ccc(C(=O)NCCc4c[nH]cn4)cc32)cc1 [GW300660X],potency estimated from few doses,[1],1010 nM
same,potency estimated from few doses,[2],1230 nM
same,potency estimated from few doses,[3],2310 nM
same,potency estimated from few doses,[4],1970 nM
same,potency estimated from few doses,[5]; [32],1220 nM
same,potency estimated from few doses,[6],2180 nM
same,potency estimated from few doses,[7],735 nM
same,potency estimated from few doses,[8],1450 nM
same,potency estimated from few doses,[9],1480 nM
Cn1cc(C2=C(c3cccnc3)C(=O)NC2=O)c2ccccc21 [RO0317886-000],potency estimated from few doses,[10],1080 nM
same,potency estimated from few doses,"[5]; compound concentrations: 100 nM and 1000 nM (sheet 'Samples'), CATDS: 0.212149107920546",213 nM
same,potency estimated from few doses,[11],222 nM
same,potency estimated from few doses,[12],39.3 nM
same,potency estimated from few doses,"[13]; compound concentrations: 100 nM and 1000 nM (sheet 'Samples'), CATDS: 0.128713258557627",825 nM
same,potency estimated from few doses,[14],1160 nM
COc1cccc(F)c1C(=O)c1cnc(NC2CCN(S(C)(=O)=O)CC2)nc1N [RO4602005-000],potency estimated from few doses,[1],9.38 nM
same,potency estimated from few doses,[15],73.2 nM
same,potency estimated from few doses,[16],228 nM
same,potency estimated from few doses,[17],37.7 nM
same,potency estimated from few doses,[18],1450 nM
same,potency estimated from few doses,[19],234 nM
same,potency estimated from few doses,[20],1750 nM
same,potency estimated from few doses,[21],812 nM
same,potency estimated from few doses,[22],206 nM
same,potency estimated from few doses,[13]; [32],146 nM
same,potency estimated from few doses,[23],1690 nM
same,potency estimated from few doses,[24],1400 nM
same,potency estimated from few doses,[25],845 nM
Cc1cccc(-c2nc(Nc3cccc(C(N)=O)c3)c3ccccc3n2)n1 [GW876019X],potency estimated from few doses,[26],2080 nM
same,potency estimated from few doses,[3],1510 nM
same,potency estimated from few doses,[4],2230 nM
same,potency estimated from few doses,[27],1160 nM
same,potency estimated from few doses,[28],739 nM
same,potency estimated from few doses,[29],1510 nM
O=c1cc(N2CCOCC2)nc2n(Cc3cccc(C(F)(F)F)c3)ccn12 [GSK2297543A],potency estimated from few doses,[26],1400 nM
same,potency estimated from few doses,[30],274 nM
same,potency estimated from few doses,[31],976 nM
